# Shown are actives, neighbours in structure and some others; about 2.8% of the full set was active somewhere.
# POLH inh: blocks human DNA polymerase eta activity; 390,000 compounds, 1.2% hits; Q9Y253; recombinant Pol eta, fluorescent DNA replication assay; Potency, µM (series often up to 114 µM), actives largely listed as inhibitors
#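 Pol eta at 10 nM preincubated with compounds 15 min at room temperature; reaction started with fluorescent substrate (50 nM final) and read kinetically at 0 and 10 min.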
# POLB inh: DNA polymerase beta (human) inhibition; P06746; Pol beta primer extension/strand displacement, fluorescence kinetic; Potency, µM (series often up to 114 µM), hits mostly inhibitors; 340,000 compounds, 1.3% hits
#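 Values derive from four-parameter Hill fits of normalized kinetic data: reads at 0 and 10 min following addition of 50 nM substrate to 10 nM Pol beta preincubated 15 min with compound.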
# PI5P4K alpha inh: PI5P4K alpha (human) kinase inhibition; PI5P4Kalpha enzyme, ADP-Glo luminescence, 60 min; active compounds read low; 330,000 compounds, 1.2% hits; max response, %; AID 652105; active = max response of -50% or lower; inconclusive = between -30% and -50%; inactive = -30% or higher; also: value at the top dose of about 77 µM
#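 Single end-point luminescence (ADP-Glo) quantified ADP from PI5P4Kalpha turnover; ATP 5 microM final, 1 h at RT, 0.1% CHAPS and 0.28 mM EGTA in HEPES pH 7.4.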
# Pol kappa inh: inhibitors of human DNA polymerase kappa; Q9UBT6; purified Pol kappa, fluorescent DNA synthesis assay, 10 min; Potency, µM (titrated, usually from 107 µM), hits mostly inhibitors; 400,000 compounds, 0.53% hits
# Target sequence (Q9UBT6 whole entry, looked up): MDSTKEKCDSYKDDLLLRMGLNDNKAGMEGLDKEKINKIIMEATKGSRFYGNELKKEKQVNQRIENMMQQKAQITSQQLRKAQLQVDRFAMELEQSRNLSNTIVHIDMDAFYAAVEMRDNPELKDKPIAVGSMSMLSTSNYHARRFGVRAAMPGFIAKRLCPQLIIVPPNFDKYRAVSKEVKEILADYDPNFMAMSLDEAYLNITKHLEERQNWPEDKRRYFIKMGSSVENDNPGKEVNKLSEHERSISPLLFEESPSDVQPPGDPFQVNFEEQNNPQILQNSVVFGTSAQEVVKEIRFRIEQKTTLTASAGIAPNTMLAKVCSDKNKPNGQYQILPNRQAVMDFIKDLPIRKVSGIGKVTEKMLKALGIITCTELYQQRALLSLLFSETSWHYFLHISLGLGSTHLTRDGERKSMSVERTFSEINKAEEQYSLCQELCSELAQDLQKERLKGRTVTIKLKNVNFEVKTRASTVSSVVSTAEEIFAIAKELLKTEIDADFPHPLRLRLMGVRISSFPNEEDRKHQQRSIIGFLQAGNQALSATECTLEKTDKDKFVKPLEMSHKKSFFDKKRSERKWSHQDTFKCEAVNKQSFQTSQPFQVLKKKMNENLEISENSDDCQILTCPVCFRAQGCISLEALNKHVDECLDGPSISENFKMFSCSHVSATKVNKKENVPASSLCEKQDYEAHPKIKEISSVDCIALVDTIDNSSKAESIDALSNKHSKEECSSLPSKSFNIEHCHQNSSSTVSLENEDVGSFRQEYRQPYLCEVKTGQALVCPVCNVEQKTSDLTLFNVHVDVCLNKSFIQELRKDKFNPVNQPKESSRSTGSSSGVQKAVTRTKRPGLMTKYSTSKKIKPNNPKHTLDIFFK
#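 10 nM Pol kappa was preincubated with compounds for 15 min at room temperature. Reaction started with 50 nM (final) substrate. Fluorescence read kinetically at 0 and 10 min.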
# WRN helicase inh: blocks human WRN helicase. Q14191. WRN helicase unwinding, fluorescent forked duplex, kinetic. Potency, µM (series often up to 114 µM), usual class: inhibitors. 360,000 compounds, 0.46% hits; also: nearly all actives have a fitted effect of over 55% in size
#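 Fluorescence dequenching readout, ex 525 nm/em 598 nm, kinetic mode: forked duplex DNA (100 nM final) with adjacent fluorophore and quencher unwound by WRN (20 nM final) with 2 mM ATP. Compound preincubation 15 min, room temperature.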
# POLI inh: inhibitors of human DNA polymerase iota. Pol iota fluorescent replication assay, 10 min. Potency, µM (series often up to 115 µM), actives largely listed as inhibitors. 390,000 compounds, 1% hits
#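 Fluorescent replication assay read twice, at 0 min and 10 min after adding 50 nM (final) substrate. Enzyme (10 nM) and compounds were first incubated 15 min at room temperature; enzyme-free buffer wells were negative controls.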
# Hits are given with their value; . = inactive; ? = inconclusive; / = no result shown; [ ] = dose if it differs, or a comment. Unless noted, calls follow the shape of the dose curve; as a rule, active = well fitted curve in the direction sought with a large enough effect; inconclusive = small, poorly fitted or top-dose-only effect, or another doubt; inactive = no such curve, though single readings can be large; an effect the other way counts as inactive or inconclusive.
SMILES,POLH inh,POLB inh,PI5P4K alpha inh,Pol kappa inh,WRN helicase inh,POLI inh
O=C(COc1ncnc2ccccc12)N1CCN(C(=O)c2ccco2)CC1,.,.,.,.,.,.
O=C1NNC(c2ccccc2)=N/C1=C\c1ccco1,?,10µM,-53,.,.,?
O=C1NC(=S)SC1=Cc1ccc2c(c1)OCO2,.,/,-78,.,.,.
c1ccc(-c2noc(-c3cccnc3)n2)nc1,.,.,.,.,.,.
CCCCCn1c(=O)c(C(=O)c2ccccc2)nc2ccccc21,.,.,.,.,.,.
CC(/C=C/c1ccco1)=N\NC(=O)c1cc(C)[nH]n1,79.4µM,20µM,/,?,?,17.8µM
Nc1ccc2nc(-c3ccc(N)c(Cl)c3)[nH]c2c1,?,?,-63,?,?,?
Cc1ccc(C)c(/C=C/C(=O)c2ccccc(=O)c2O)c1,?,?,.,.,.,?
CCOC(=O)C1CC2=C(CCCC2=O)N(Cc2ccccc2)C1=O (centres undefined),.,/,.,.,.,.
CN(C)CCCNc1nc2cc(-c3ccsc3)sc2c(=O)n1C,/,/,.,/,.,/
Cc1occc1C(=O)NCc1cccc(CNC(=O)c2ccoc2C)c1,3.5µM,22µM,-53,32µM,40µM,16µM
O=Cc1ccc(-c2cccs2)s1,.,/,.,.,.,.
O=C(NCCCN1CCOCC1)c1cccc(S(=O)(=O)NCc2ccccc2)c1,.,/,.,.,.,.
CCN(c1ccccc1)c1ncnc2c1cnn2-c1ccc(C)cc1C,.,.,/,.,/,.
O=P1(O)Cc2ccccc2-c2ccccc21,.,/,.,.,.,.
N#Cc1c(-c2ccccc2)cc(-c2ccco2)c(C#N)c1N,/,39.8µM,/,/,/,/
O=C(Cn1c(=O)n(Cc2ccco2)c(=O)c2c3c(sc21)CCCCC3)Nc1ccccc1,50µM,32µM,/,?,?,13µM
O=C(Nc1cccc(S(=O)(=O)C(F)(F)F)c1)[C@@H]1O[C@H](CO)[C@@H](O)[C@H]1O,/,/,.,/,.,/
CCC(=O)Nc1cccc(NC(C)=O)c1,/,22.4µM,/,/,/,/
Cc1cc(N(C)C)cc(C)c1C=O,/,/,/,.,/,.
CCOC(=O)c1c(S(=O)(=O)N2CCCC(C(=O)N3CCN(c4ccc(F)cc4)CC3)C2)c(C)n(C)c1C (centres undefined),.,.,/,.,/,.
CC(C(=O)NCc1cccc(Br)c1)n1ncn2cccc2c1=O (centres undefined),.,?,/,?,/,.
COc1ccc(/C=C2\SC(=O)N(CCc3nnc(N)s3)C2=O)cc1,45µM,?,?,?,.,20µM
CC1(C)CC(=O)C=C(NC2CCCC(O)C2)C1 (centres undefined),.,/,.,.,.,.
O=[N+]([O-])c1ccc(NCCc2ccccc2)c(Br)c1,.,79.4µM,.,.,.,.
SMILES,POLH inh,POLB inh,PI5P4K alpha inh,Pol kappa inh,WRN helicase inh,POLI inh
COC(=O)CSc1n[nH]c(=S)s1,.,.,.,.,.,.
CCOc1ccc(NC(=O)/C=C/c2ccccc2)c([N+](=O)[O-])c1,.,.,.,.,.,.
COc1cc2nc(NC3CCN(C)CC3)nc(NC3CCN(C)CC3)c2cc1OC,/,/,/,.,/,.
COc1ccc(NC(=O)CSc2nc3n[nH]c(C)c3c(=N)n2-c2ccc(Cl)c(C)c2)cc1OC,50µM,3.5µM,.,.,.,.
COC(=O)CC1COc2ccccc2N1C(=O)/C=C/c1ccccc1 (centres undefined),.,.,.,.,.,.
Cc1ccc2c(c1)N(CC(=O)N1CCOCC1)C(=O)C(C)O2 (centres undefined),.,.,.,.,.,.
Cn1c(=O)c(-c2cccs2)nc2cnc(N3CCOCC3)nc21,/,/,/,.,/,/
COc1ccc(/C=N/NC(=O)c2ccco2)cc1COc1ccc(F)cc1,.,?,.,.,.,79.4µM
Cc1ccc(/C=c2\sc3nc(-c4ccco4)nn3c2=O)o1,3.5µM,28µM,-69,28µM,56µM,?
C=CCn1c(CNC(=O)c2cccs2)nnc1SCC(=O)Nc1ccc(C(=O)O)cc1,?,.,-62.9,.,.,.
Cc1cc(C(=O)Nc2cccc([N+](=O)[O-])c2C)cs1,.,.,.,.,.,.
Cc1ccccc1NC(=O)CSc1nnc(-c2ccco2)c(-c2ccco2)n1,50.1µM,14.1µM,-65.6,31.6µM,39.8µM,10µM
CCOC(=O)CSc1nc2sc(C(=O)O)c(C)c2c(=O)[nH]1,.,.,-76,.,.,.
O=C(COC(=O)COc1ccccc1)NCc1ccco1,.,/,.,.,.,.
Cc1ccc2nc(N/N=C\c3ccc([N+](=O)[O-])o3)nc(-c3ccccc3)c2c1,?,28µM,.,.,.,?
CNc1nc(N/N=C/c2cc3c(cc2[N+](=O)[O-])OCO3)nc(Nc2ccccc2)n1,?,.,-68.4,.,.,?
CCc1ccc(N2CCn3c2nc2c3c(=O)n(Cc3cccc(C)c3)c(=O)n2C)cc1,.,.,/,.,/,.
COc1cccc(CN(C)C[C@H]2OCc3cnnn3CCCC(=O)N([C@@H](C)CO)C[C@@H]2C)c1,.,/,.,/,.,/
C#CCNC(=O)C1=C[C@@H](c2ccc3c(c2)OCO3)C[C@@H](OCCCCO)O1,?,/,?,.,.,50µM
O=C(CCc1ccc(O)c(O)c1)N/N=C/c1ccc2c(c1)OCO2,.,71µM,.,?,.[11.6 µM],79µM
Cc1csc(NC(=O)C2(C)CCN2C(=O)C(C)C)c1C#N (centres undefined),/,/,.,/,.,/
COc1ccccc1N1CCN(C(=O)Cn2nc3n(C)c4ccccc4n3c(=O)c2=O)CC1,/,.,/,/,/,/
O=S(=O)(NCc1nc2cccnc2n1Cc1ccc(F)cc1)c1ccc2c(c1)CCCC2,.,.,/,.,/,.
NC(=O)[C@@H]1CCCNc2c(F)cc([N+](=O)[O-])cc2C(=O)N[C@@H](CCC(=O)O)C(=O)N[C@@H](CO)C(=O)N1,.,.,.,.,.,?
CCCCCN1N=C(C)CC1=O,.,.,.,.,.,1.1µM
SMILES,POLH inh,POLB inh,PI5P4K alpha inh,Pol kappa inh,WRN helicase inh,POLI inh
COc1ccc(/C=C2\SC(=S)N(CCCC(=O)Nc3cccc(C(=O)O)c3)C2=O)cc1OC,?,.,.,.,.,.
Cc1ccc2c(c1)c1ccc3c(c1n2C)C(=O)C=CC3=O,.,.,-74,.,.,?
Cc1cccc2cc(-c3nc4ccc(C(=O)O)cc4[nH]3)c(=O)oc12,22µM,?,.,?,.,?
CCc1c(O)cc(=O)n(-c2ccccc2)c1-c1ccccc1,32µM,22µM,?,.,?,?
CCCC(NC(=O)Cc1c(C)c2cc3c(C)c(C)oc3c(C)c2oc1=O)C(=O)N[C@@H](Cc1ccccc1)C(=O)O (some centres undefined),?,28µM,.,?,.,?
O=C(O)C1C2C=CC(C2)C1C(=O)NCc1ccco1 (centres undefined),50µM,.,.,?,.,.
O=C(COC(=O)C1(c2ccc(F)cc2)CCCC1)NCc1ccco1,.,40µM,?,.,.,.
N#C/C(=C(/O)CSc1nnc(Cc2cccs2)n1C1CCCCC1)c1nc2ccccc2[nH]1,25µM,18µM,-64,?,.[11.6 µM],?

# Source: PubChem
